The text below walks through data of PubChem BioAssay (NCI).

Values joined by “and” are separate entries in the source; they are usually repeats but may differ in a detail not shown here. Equal values may be shown once. The panel holds about 83,000 compounds, 20% with a hit somewhere; the sample as a whole holds those more often.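 Each cell line was grown in a 96-well plate and treated with one concentration of compound for 48 hours. Values below 10 were considered active.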 Active and inactive are the calls of the source.

In the assay the test system is MOLT-4 leukemia. Briefly: NCI-60 one-dose screen, 48 h (100 = growth as untreated, 0 = no growth, -100 = all killed). As to conditions: 10 µM unless noted. As to the method:
Growth inhibition of the MOLT-4 human tumor cell line is measured as a screen for anti-cancer activity. Cells are grown in 96 well plates and exposed to the test compound for 48 hours. Compounds are tested at a single concentration, which is 10^-5 M for most compounds. The reported endpoint is percent growth (GI% or GIPRCNT), where numbers from 0 - 100% represent growth inhibition, and numbers from -100% - 0 represent cell death. For example, a value of 40 represents 60% growth inhibition. A value of 0 means no net growth occurred over the course of the experiment. A value of -40 indicates 40% of cells at the beginning of the experiment died by the end of the experiment. A value of -100 means all cells are dead at the end of the experiment.
NCI-60 Human Tumor Cell Lines Screen was performed using the standard one-dose NCI protocol, which is described in more detail at https://dtp.cancer.gov/discovery_development/nci-60/default.htm.
Compounds with GIPRCNT values below 10 were considered active. Activity score was based on GIPRCNT using the following formula: […]
Score is 0 for GIPRCNT values of 100 or above, 50 for GIPRCNT values of 0, and 100 for GIPRCNT values of -100.
Regarding `COc1ccc(S(=O)(=O)c2ccc(F)cc2)cc1`, the growth was 92.3% (inactive).
Take `CCc1ccc(OC(=O)CCl)cc1`: the growth is 102% (inactive).
Then `CC1CCC(=O)N1c1ccc(N)cc1` (stereo not given), with 105% (inactive); and `O=C1c2ccccc2C(c2ccccc2)C1c1ccccc1` (stereo not given), with 87.8% (inactive).
Then `C/C=C(/C(=O)NC(N)=O)C(C)C`, with 92.3% (inactive); and `O=C1c2cccnc2-c2ncccc21`, with 117% [100 µM] (inactive).
As to `CN(C=O)c1ccccc1`, the growth was 97.5% (inactive).
In the case of `COc1ccc(-n2[nH]c3c(cnc4ccccc43)c2=O)cc1`, the growth was 108% (inactive) and 99.9% (inactive).
In the case of `O=COCCCc1ccccc1`, the growth is 113% (inactive).
For `COc1ccc(CCNC(=S)NN)cc1OC` the value was 108% (inactive); for `CCC(=O)Oc1ccc(OCc2ccccc2)cc1`, 74.4% (inactive) and 75.2% (inactive); for `Cc1ccc2cccc([N+](=O)[O-])c2n1`, 88.5% (inactive) and 89.3% (inactive).
For `O=[N+]([O-])c1cccc2ccc(N/N=C/c3ccccc3O)nc12` the value was 16.6% (inactive) and 57% (inactive); for `COc1ccc(CCO)cc1`, 60.7% (inactive).
For `CCOC(=O)C1=C(C)NC(C)=C(C(=O)OCC)C1` the value was 134% (inactive) and 101% (inactive).
Consider `CN(C)CC(CN(C)C)C(O)c1ccccc1` (stereo not given), for which the growth was 106% (inactive).
Then `O=[N+]([O-])c1ccc(N2CCN=N2)cc1`, with 90.8% (inactive).
Then `Cc1ccc(NC(=S)N/C=C(\c2ccccc2)S(=O)Cc2ccccc2)c(C)c1` (stereo not given), with 94.3% (inactive); and `Cn1c(N)c(N=O)c(=O)n(C)c1=O`, with 93.9% (inactive) and 117% (inactive).
Consider `COC(=O)c1cc(C(=O)OC)cc([N+](=O)[O-])c1`, for which the growth is 71% (inactive).
For `O=C1CCC(=O)N1CC1CC2CCC1C2` (stereo not given) the value was 54.1% (inactive) and 111% (inactive); for `Nc1ccccc1SC(CC(=O)c1ccccc1)c1cccc([N+](=O)[O-])c1` (stereo not given), 87.6% (inactive) and 55% (inactive); for `Cc1onc(-c2c(F)cccc2Cl)c1-c1ncc(-c2ccc(Cl)cc2)o1`, 42.4% (inactive) and 16.1% (inactive).
`Cc1ccc(S(=O)(=O)n2ccnc2)cc1`: the growth is 138% (inactive).
As to `O=C1C=CC[C@H](/C=C/c2ccccc2)O1`, the growth is 3.44% (active) and -22.1% (active).
Then `Nc1[nH][nH]c(=O)c1N=Nc1ccccc1`, with 121% (inactive) and 100% (inactive); and `COc1ccccc1OCC(O)CO` (stereo not given), with 144% (inactive) and 121% (inactive).
Take `COc1ccc2oc3cc(NCCN(C)C)ccc3c(=O)c2c1`: the growth was 80.3% (inactive) and 50.9% (inactive).
Then `COC(=O)C(Cc1cn(C(C)=O)c2ccccc12)P(=O)(OC)OC` (stereo not given), with 108% (inactive); and `Nc1nc(=S)c2[nH]cnc2[nH]1`, with 10.1% (inactive) and 0.426% (active); and `O=C(O)c1cc(=O)[nH]c(=O)[nH]1`, with 98.5% (inactive) and 91.5% (inactive).
Then `O=c1[nH]c(=O)n(C2OC(CO)C(O)C2O)cc1I` (stereo not given), with 84.8% (inactive) and 111% (inactive); and `O=[N+]([O-])c1ccc(NC(c2ccccc2)c2ccc3cccnc3c2O)cc1` (stereo not given), with 9.81% (active); and `Nc1c(S(=O)(=O)O)cc(Br)c2c1C(=O)c1ccccc1C2=O`, with 99.7% (inactive) and 91.1% (inactive).
Consider `CCn1c2ccc(N(C)C)cc2c2cc(N(C)C)ccc21`, for which the growth is 96.9% (inactive).
For `O=[N+]([O-])c1ccc(NC2CCCCC2)nc1` the value was 95.2% (inactive) and 106% (inactive); for `Nc1nc(N)c2cc(S(=O)(=O)c3ccccc3)ccc2n1`, 32.8% (inactive) and 49.8% (inactive); for `COC(=O)c1nc(=S)[nH]c(C(=O)OC)c1C(=O)c1ccccc1`, 112% (inactive).
Regarding `CC(=O)Oc1cc(C)c(OC(C)=O)c(C)c1C`, the growth was 109% (inactive).
For `CCOC(=O)C(N)Cc1cc(I)c(O)c(I)c1` (stereo not given) the value was 102% (inactive) and 112% (inactive).
